Screens (PubChem BioAssay)
In the library only some 11% were active in any assay of this set; here they are far more common.
Pf growth 48h: inhibits P. falciparum growth in the first generation, 48 h; P. falciparum luciferase growth in erythrocytes, 48 h; Potency, µM (doses to about 28.7 µM), actives largely listed as inhibitors; AID 504832; hit rate 5.9% among 310,000
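Luciferase-expressing P. falciparum in infected erythrocytes (2% hematocrit, 0.1% parasitemia final) in RPMI 1640/0.5% Albumax were exposed to compound for 48 hours at 37 C, 5% CO2; growth read as luminescence.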
Pf growth 96h: P. falciparum growth inhibition at 96 hour, primary screen for plastid delayed-death inhibitors; P. falciparum luciferase reporter growth, 96 h; Potency, µM (titrated, usually from 28.7 µM), actives largely listed as inhibitors; hit rate 6.9% among 320,000; AID 504834
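Luminescence readout: decreased luciferase signal marks inhibited growth of reporter-expressing P. falciparum in infected red cells (2% hematocrit, 0.05% parasitemia final), exposed to compound two generations (96 h, 37 C, 5% CO2).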
AMA1-RON2 inh: inhibitors of Plasmodium falciparum AMA1-RON2 interaction; AlphaScreen AMA1-biotinylated RON2 peptide binding; Potency, µM (doses to about 58.2 µM), actives largely listed as inhibitors; hit rate 0.2% among 360,000; also: nearly all actives have a fitted effect of over 45% in size
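AMA1 (3D7) with his tag at 25 nM final met compounds first, then biotinylated RON2 peptide at 25 nM; detection used donor plus acceptor beads, 10 µg/mL apiece, read by AlphaScreen after 30 min at room temperature.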
NS1 function inh: inhibitors of influenza NS1 protein function. Potency, µM (highest dose often 46.1 µM). hit rate 0.4% among 270,000. AID 2326; calls by dose curve; also: actives are rising curves; nearly all actives have a fitted effect of over 50% in size
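In this qHTS, NS1 from influenza A is expressed in budding yeast, where it slows growth. Cells are switched from glucose to 2% galactose medium (pH 6.0, -URA), treated with compound, and growth recovery is read at OD600.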
Sm TGR inh: inhibitors of Schistosoma mansoni thioredoxin glutathione reductase; hit rate 3% among 360,000; Potency, µM (titrated, usually from 114 µM), most hits filed as inhibitors; Q962Y6; purified TGR, DTNB reduction, TNB absorbance 405 nm; also: nearly all actives have a fitted effect of over 60% in size
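TGR 20 nM + NADPH 100 uM (dispensed conc.), cpd preinc 15 min RT; start with NADPH (500 uM addition) then DTNB (15 mM addition). Kinetic TNB absorbance, 405 nm filter. Four-parameter Hill fit across titration.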
Large screens that a line does not name were inactive; ! = repeats disagree. Unless noted, calls follow the shape of the dose curve; as a rule, active = well fitted curve in the direction sought with a large enough effect; inconclusive = small, poorly fitted or top-dose-only effect, or another doubt; inactive = no such curve, though single readings can be large; an effect the other way counts as inactive or inconclusive.

COc1ccccc1C(=O)Nc1nc2n(n1)C(c1ccc(F)cc1)C=C(c1ccc(Cl)cc1)N2 (centres undefined)	none (no result: Pf growth 48h, Pf growth 96h, AMA1-RON2 inh, NS1 function inh)
Cc1ccc(C)c(N(C(=O)Cn2nnc3ccccc32)C(C(=O)NCc2ccco2)c2ccncc2)c1 (centres undefined)	Pf growth 48h inconclusive, Pf growth 96h inconclusive
COc1ccc(N2Cc3ccccc3C2=O)cc1	Pf growth 96h 2.94µM
Cc1ccc(C)c(NC(=S)Nc2ncccc2C)c1	Pf growth 96h inconclusive
O=C(Nc1ccc(Oc2cccnc2)nc1)c1ccc(C(F)(F)F)cc1	Pf growth 48h inconclusive, Pf growth 96h inconclusive
N=c1c2c(-c3ccccc3)c(-c3ccccc3)n(Cc3ccco3)c2ncn1CCCN1CCOCC1	Pf growth 48h inconclusive (no result: NS1 function inh)
COc1ccccc1N(Cc1ccccc1)S(=O)(=O)c1cccc(C(=O)Nc2ncccc2C)c1	Pf growth 48h 12µM, Pf growth 96h inconclusive (no result: NS1 function inh)
Cn1cc(CN2CCC(Oc3ccc(C(=O)N4CCCC4)cc3)CC2)cn1	none
CCOc1ccccc1NC(=O)Cn1c(=O)n(Cc2ccco2)c(=O)c2ccc(C(=O)NC3CCCC3)cc21	none (no result: Pf growth 48h, Pf growth 96h, AMA1-RON2 inh, NS1 function inh)
CCOC(=O)c1c(C)c(C(=O)NCc2ccc(OC)cc2)c(C)n1CC	none (no result: Pf growth 48h, Pf growth 96h, AMA1-RON2 inh, NS1 function inh)
C[C@H](NC(=O)c1nc[nH]c1C(=O)NCc1ccc(CNC(=O)OC(C)(C)C)cc1)C(=O)OC(C)(C)C	Pf growth 48h inconclusive, Pf growth 96h 1.3µM
CCOC(=O)NC(=O)CN1C(=O)NC(C)(c2ccccc2)C1=O (centres undefined)	Pf growth 96h 1.85µM
CCOC(=O)c1c(NC(=S)Nc2cc([N+](=O)[O-])ccc2OC)sc2c1CCCCC2	Pf growth 96h inconclusive (no result: AMA1-RON2 inh)
Cc1cc(N)c(NC2=CC(=O)CC(C)(C)C2)cc1C	Pf growth 96h 10µM, NS1 function inh inconclusive
COc1cccc(NC(=O)CCN2CCN(CCO)CC2)c1	none (no result: Pf growth 48h, Pf growth 96h, AMA1-RON2 inh, NS1 function inh)
COc1ccc2nc(C)cc(Nc3ccc(N4CCOCC4)cc3)c2c1	Pf growth 48h 2.9µM
Cc1cc(Br)ccc1SCC(=O)OCC(=O)NC1CCCC1	none (no result: NS1 function inh)
CCOc1ccccc1N1CCN(C(=O)c2ccc3nc(N)sc3c2)CC1	none (no result: Pf growth 48h, Pf growth 96h, NS1 function inh, Sm TGR inh)
Cc1ccccc1-c1nn2c(=O)cc(CN3CCN(C(=O)/C=C/c4ccccc4)CC3)nc2s1	Sm TGR inh 40µM (no result: Pf growth 48h, Pf growth 96h, AMA1-RON2 inh, NS1 function inh)
COc1ccccc1-c1c(C#N)c(N)nc2c1CCc1ccccc1-2	Pf growth 48h 12µM
CC(=O)OCC[C@H](NS(=O)(=O)OCC(Cl)(Cl)Cl)c1ccccc1	Pf growth 96h inconclusive
O=C(NC1CCCC1)C(c1ccc(F)cc1)N(C(=O)Cc1cccs1)c1ccc2c(c1)OCCO2 (centres undefined)	none
O=C(Nc1ccccc1O)c1ccc(Cl)cc1	Pf growth 48h 5.9µM, Pf growth 96h inconclusive
CCc1nc2ccc(C(=O)NCc3ccco3)cc2nc1CC	Pf growth 48h inconclusive, Sm TGR inh 28µM (no result: Pf growth 96h)
Cc1cc(/C=C2/NC(=O)N(c3ccccc3)C2=O)c(C)n1C(C)C	NS1 function inh inconclusive
Cc1ccc(C2C=C(c3ccccc3)Nc3nc(NS(=O)(=O)c4ccccc4)nn32)cc1 (centres undefined)	Sm TGR inh 35µM (no result: Pf growth 48h, Pf growth 96h, AMA1-RON2 inh, NS1 function inh)
S=C(NCc1ccccn1)Nc1cccc(Cl)c1	none (no result: NS1 function inh)
COC(=O)c1cc2sccc2n1Cc1nc(-c2cccc(Cl)c2)oc1C	Pf growth 96h 9.28µM (no result: Pf growth 48h)
CCCCNC(=O)CCn1c(=O)c2cccn2c2ccc(F)cc21	none
Cc1ccc2c(c1)C(c1ccccc1)N(C(=O)c1ccc(Br)o1)CC(=O)N2 (centres undefined)	Sm TGR inh inconclusive (no result: Pf growth 48h)
CC(C)(C)c1csc(NC(=O)c2ccc(Cl)s2)n1	Pf growth 48h 3.7µM (no result: Pf growth 96h)
O=S(=O)(Nc1cc(C(F)(F)F)ccc1N1CCOCC1)c1ccc2ccccc2c1	Pf growth 48h inconclusive, Pf growth 96h 13µM
O=C(CN1CCN(c2ccc(F)cc2)CC1)NCc1ccc(Cl)cc1	none
CC1=CC(=O)C(C(C)C)=CC1=NC(=O)c1ccc(C)cc1	Pf growth 48h inconclusive, Sm TGR inh 3.2µM (no result: NS1 function inh)
O=S(=O)(NCc1ccccc1)c1ccc(Br)c2nsnc12	none
COc1cc(/C=C2\COC/C(=C\c3cc(OC)c(OC)c(OC)c3)C2=O)cc(OC)c1OC	Pf growth 48h 0.37µM, Pf growth 96h 0.83µM, Sm TGR inh inconclusive
